The results in this text go back to PubChem BioAssay (NCATS).

Inconclusive results are not listed. Active and inactive are the calls of the source. Calls come from the whole dose curve.
Potency is the fitted concentration of half-maximal effect.

The nature of the test: Confirmatory qHTS to identify inhibitors of SARS-CoV-2 cell entry (AID 1645844). Note: nearly all actives have a fitted effect of over 45% in size. The note with it: SARS-CoV-2 pseudotyped particle cell entry, luciferase; series mostly up to 57.2 µM. From the text:
Assay Provider: Wei Zheng, Ph.D.
National Center for Advancing Translational Sciences, National Institute of Health, Rockville, MD.
SARS-CoV-2 spike protein, within the viral envelope, mediates viral attachment and infection of host cells. The SARS-CoV-2 spike protein specifically binds to the host receptor ACE2 (Angiotensin-converting enzyme 2). This interaction promotes endocytosis of the viral particle, additional events lead to viral-host cell membrane fusion and release of the viral contents, allowing viral replication.
While SARS-CoV-2 requires BSL-3 facilities for live virus work, pseudotyped partices (PP) that incorporate SARS-CoV-2 spike proteins without replication elements could facilitate studies on viral entry mechanisms in a BSL-2 setting. This PP cell entry assay could also enable screening of small molecule compound libraries in BSL-2 setting to identify inhibitors of SARS-CoV-2 cell entry.
SEQUENCE No. (e.g., 1, 2, 3, etc.); […] (e.g., Cells, Incubation, Reagent, etc.); VALUE and DESCRIPTION.
1. Cells. Seed 1500 HEK293-ACE2 cells (Expi293F with stable expression of human ACE2) in 2 uL/well media (DMEM, 10% FBS, 1x L-glutamine, 1x Pen/Strep, 1 ug/ml puromycin) in white 1536-well assay plates (Greiner #782073).
2. Incubation. Incubate at 37C with 5% CO2 overnight (~16 h).
3. Compounds. Dispense 23 nL/well compounds in DMSO via pin transfer.
4. Incubation. Incubate for 1 hr at 37C 5% CO2.
5. Reagent. Dispense 2 uL/well of SARS-CoV-2-S pseudotyped particles (PP). [a] PPs are produced with murine leukemia virus pseudotyping). [b] SARS-CoV-2-S is Wuhan-Hu-1 sequence (BEI #NR-52420) with C-terminal 19 amino acid truncation.
6. Centrifugation. […]
7. Incubation. Incubate at for 48 hr at 37C 5% CO2
8. Centrifugation. Remove supernatant with gentle centrifugation using a Blue Washer (BlueCat Bio).
9. Reagent. Dispense 4 uL/well of Bright-Glo Luciferase detection reagent (Promega #E2620).
10. Incubation. Incubate for 5 min at room temperature.
11. Detection. Read luminescence signal (Viewlux plate reader, PerkinElmer). Data was normalized with wells containing SARS-CoV-2-S PP as 100%, and wells containing bald PP (no fusion protein) as 0%.
In the case of `CCCS(=O)(=O)Nc1ccc(F)c(C(=O)c2c[nH]c3ncc(-c4ccc(Cl)cc4)cc23)c1F`, the Potency was 68.1 nM (active). Regarding `CNC(=O)c1cc(Oc2ccc(NC(=O)Nc3ccc(Cl)c(C(F)(F)F)c3)c(F)c2)ccn1`, the Potency is 8570 nM (active).

In the case of `CCc1c(C(=O)C(N)=O)c2c(OCC(=O)O)cccc2n1Cc1ccccc1`, the Potency entry was “inactive”. Regarding `O=C(Nc1ccncc1)C(=O)c1cn(Cc2ccc(Cl)cc2)c2ccccc12`, the Potency is 961 nM (active).

For the compound `CS(=O)(=O)c1cccc(CNc2nc(Nc3ccc4c(c3)CCC(=O)N4)ncc2C(F)(F)F)c1`, the Potency was 192 nM (active). With `Cc1cc(Nc2cc(N3CCN(C)CC3)nc(Sc3ccc(NC(=O)C4CC4)cc3)n2)n[nH]1`, the Potency was 121 nM (active).

For the compound `Cc1ccc(C(N)=O)cc1Nc1nccc(-c2cn(C(C)C)c3cnccc23)n1`, the Potency is 1710 nM (active). As for `CC(C)[C@H](C(=O)Nc1ccc(C(=O)NO)cc1)c1ccccc1`, the Potency entry is “inactive”. On to `CC(=O)c1c(C)c2cnc(Nc3ccc(N4CCNCC4)cn3)nc2n(C2CCCC2)c1=O`, for which the Potency was 17100 nM (active). For the compound `COc1cc2nccc(Oc3ccc(NC(=O)C4(C(=O)Nc5ccc(F)cc5)CC4)cc3)c2cc1OC`, the Potency was 2150 nM (active). For the compound `O=C(O)c1ccc2c(c1)nc(Nc1cccc(Cl)c1)c1ccncc12`, the Potency is 2150 nM (active). The figure for `CN1CC[C@@H](c2c(O)cc(O)c3c(=O)cc(-c4ccccc4Cl)oc23)[C@@H](O)C1` is 1210 nM (active). For the compound `COc1cc(Nc2ncc3c(n2)-c2ccc(Cl)cc2C(c2c(F)cccc2OC)=NC3)ccc1C(=O)O`, the Potency was 10.8 nM (active). Then `Cc1n[nH]c(C)c1Cc1sc2c(c1C(=O)N1C[C@H](O)CO1)c(=O)n(C)c(=O)n2CC(C)C`, with 393 nM (active); and `CC(C)(C)c1cnc(CSc2cnc(NC(=O)C3CCNCC3)s2)o1`, with 4290 nM (active). Take `COc1cc([C@@H]2c3cc4c(cc3[C@@H](O)C3COC(=O)C32)OCO4)cc(OC)c1O` (stereo partly drawn): the Potency is 1710 nM (active).

As for `O=c1[nH]c(-c2ccc(C(F)(F)F)cc2)nc2c1CSCC2`, the Potency is 9610 nM (active). In the case of `O=C(c1cc(Cc2n[nH]c(=O)c3ccccc23)ccc1F)N1CCN(C(=O)C2CC2)CC1`, the Potency was 27100 nM (active). With `Cc1ccccc1-n1c(Cn2ncc3c(N)ncnc32)nc2cccc(C)c2c1=O`, the Potency is 7640 nM (active). Then `CN(c1ncccc1CNc1nc(Nc2ccc3c(c2)CC(=O)N3)ncc1C(F)(F)F)S(C)(=O)=O`, with 857 nM (active); and `Cc1cc(Nc2nc(N[C@@H](C)c3ncc(F)cn3)ncc2Cl)n[nH]1`, with 2710 nM (active).

Regarding `CC(=O)Nc1ccc([C@H](C)C(=O)Nc2ncc(C(C)C)s2)cc1`, the Potency was 4820 nM (active). Then `N#CCNC(=O)c1ccc(-c2ccnc(Nc3ccc(N4CCOCC4)cc3)n2)cc1`, with 9610 nM (active).
